TGFb inhibitor: blocks TGF-b signaling. actives 1.2% (n = 410,000). AID 588855. Potency, µM (titrated, usually from 46.1 µM), inactives show at the highest dose activity, negative = inhibition, usual class: inhibitors. HepG2 CAGA-GFP TGF-b/SMAD3 reporter, GFP fluorescence, 18 h; TGF-beta stimulated, 500 pg/mL final; note: potency is the fitted concentration of half-maximal effect; % is set by controls: 0 for no effect and ±100 for the full control effect; nearly all actives have a fitted effect of over 65% in size
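Inhibition was scored as loss of TGF-beta-induced (500 pg/mL final, 18 hours, 37 degrees C) GFP in HEPG2 cells carrying a CAGA-GFP reporter, in DMEM with 1% FBS. Well GFP was summed per cell; Activity was normalised to unstimulated and stimulated DMSO wells, then concentration-response fitting.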
S-ASM inh: inhibitors of human secretory acid sphingomyelinase. P17405. placental ASM, HMU-PC fluorogenic substrate, 60 min. Potency, µM (series often up to 57.5 µM), inactives show at the highest dose activity change, negative = inhibition, most hits filed as inhibitors. actives 0.006% (n = 340,000). AID 504937; note: potency is the fitted concentration of half-maximal effect
Target sequence (P17405 47-631 limits assumed): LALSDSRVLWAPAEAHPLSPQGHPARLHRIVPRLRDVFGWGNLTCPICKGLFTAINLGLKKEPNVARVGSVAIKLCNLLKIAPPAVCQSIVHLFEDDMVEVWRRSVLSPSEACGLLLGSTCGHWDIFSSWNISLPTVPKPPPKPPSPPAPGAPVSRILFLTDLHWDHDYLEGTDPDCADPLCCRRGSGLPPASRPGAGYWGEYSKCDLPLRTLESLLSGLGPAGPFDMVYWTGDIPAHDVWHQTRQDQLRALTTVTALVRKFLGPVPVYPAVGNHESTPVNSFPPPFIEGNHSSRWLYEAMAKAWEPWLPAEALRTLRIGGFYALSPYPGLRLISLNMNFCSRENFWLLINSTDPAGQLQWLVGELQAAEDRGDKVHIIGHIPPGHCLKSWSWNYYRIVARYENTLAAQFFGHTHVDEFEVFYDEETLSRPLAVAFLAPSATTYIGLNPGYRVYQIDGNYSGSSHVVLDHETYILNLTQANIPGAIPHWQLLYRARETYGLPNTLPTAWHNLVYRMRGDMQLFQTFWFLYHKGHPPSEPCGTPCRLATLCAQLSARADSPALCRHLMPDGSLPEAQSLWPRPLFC
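Fluorescence read-out (Ex 386 nm, Em 447 nm) after stopping the reaction at pH 10. Enzyme: ASM from human placenta; substrate HMU-PC0, 9 uM final; 60 min, 37 °C. Compound preincubation 10 min, ambient temperature.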
IL-1B inflam inh: blocks inflammasome-driven IL-1 beta release. THP-1 LPS/ATP IL-1B secretion, AlphaLISA, 16 h; hits give low values. activity change, % at 57.5 µM. actives 4.7% (n = 360,000). AID 743279; in the data active = activity change below about -50%; inconclusive = mostly about -30% to -49%; note: % is set by controls: 0 for no effect and ±100 for the full control effect
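Secreted IL-1B measured by AlphaLISA bead assay after 16 h compound exposure of THP-1 cells; compounds (final up to 57.5 uM) added 1 h before LPS (250 ng/mL) and ATP (1.25 mM) stimulation; lower signal means less secretion.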
DT40 TDP1 no CPT: qHTS for Inhibitors of human tyrosyl-DNA phosphodiesterase 1 (TDP1): qHTS in cells in absence of CPT; DT40 Tdp1-/- hTDP1 cells, no CPT, ATP luminescence, 48 h; Potency, µM (highest dose often 46.2 µM), inactives show top-dose activity change, negative = growth inhibition, most hits filed as inhibitors; actives 15% (n = 420,000); AID 686978, 2013; note: potency is the fitted concentration of half-maximal effect; % is set by controls: 0 for no effect and ±100 for the full control effect; nearly all actives have a fitted effect of over 55% in size
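Cells were dispensed at 400 per well, compounds added by pin tool, plates incubated ≥48 hr at 37 °C, then CellTiter-Glo added for 30 min at room temperature before luminescence reading. Line: DT40 Tdp1-/- complemented with hTDP1; camptothecin omitted.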
HepG2 tox: counter-screen for TGF-b inhibitors: cytotoxicity in HepG2 cells. Potency, µM (titrated, usually from 46.1 µM), without a hit: top-dose activity change, negative = cytotoxicity, most hits filed as cytotoxic. AID 588856. HepG2 CAGA-GFP viability, ATP luminescence, 18 h. actives 0.76% (n = 410,000); note: potency is the fitted concentration of half-maximal effect
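HepG2 CAGA-GFP cells (1000/well, DMEM with 1% FBS) received compound, then TGF-beta at 500 pg/mL final, and were incubated 18 hours at 37 degrees C. Viability was read by CellTiter-Glo luminescence. Media-only wells were set as complete cell-killing and DMSO as no toxicity.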
TDP1 cell CPT: DT40-hTDP1 cell growth loss with CPT; chicken DT40 Tdp1-/-;hTDP1 cells + 20 nM CPT, ATP luminescence, 48 h; Potency, µM (highest dose often 46.2 µM), without a hit: at the top dose activity change, negative = growth inhibition, usual class: inhibitors; actives 12% (n = 420,000); note: potency is the fitted concentration of half-maximal effect; % is set by controls: 0 for no effect and ±100 for the full control effect; nearly all actives have a fitted effect of over 55% in size
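Cell growth measured by CellTiter-Glo luminescence after a minimum 48 h, 37 C compound exposure with 20 nM CPT in Tdp1-knockout DT40 cells stably expressing hTDP1, seeded 400/well; qHTS titration format.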
* hit, by the source's call; i = inactive; ? = inconclusive; / = not tested or not shown; [ ] = dose if it differs, or a comment. Most compounds without a hit are left out; they make up all but 19% or so of the library. Unless noted, calls come from the whole dose curve; as a rule, active = well fitted curve in the direction sought with a large enough effect; inconclusive = small, poorly fitted or top-dose-only effect, or another doubt; inactive = no such curve, though single readings can be large; an effect the other way counts as inactive or inconclusive.

SMILES | TGFb inhibitor | S-ASM inh | IL-1B inflam inh | DT40 TDP1 no CPT | HepG2 tox | TDP1 cell CPT
CC(C)Oc1cccc(C(=O)C2CCCN(Cc3cnn(C(C)C)c3)C2)c1 (stereo not given) | 17% | 0% | -2 | ? | 3% | ?
CC(C)C(NS(C)(=O)=O)c1nnc2n1CCN(Cc1ccc(Cl)cc1)CC2 (stereo not given) | / | / | / | ? | / | 3%[9.04 µM]
O=c1c2c(-c3ccccc3)csc2ncn1/N=C/c1cn(-c2ccccc2)nc1-c1cccs1 | 11% | / | / | / | 0% | /
COc1ccc(/C=C/C(=O)Nc2ccncc2)cc1OC | -3% | 45% | -22 | -24% | -20% | -20%
OC(c1ccccc1)(c1nc(-c2ccc(F)c(Cl)c2)cs1)C(F)(F)F (stereo not given) | ? | / | 7 | 16µM* | -91% | ?
CSc1nc(SCC(=O)O)c2sc3nc(-c4ccccc4)c4c(c3c2n1)CCC4 | ? | 112% | -6 | ? | -45% | -3%
Cc1sc2ccccc2[n+]1CCc1ccccc1 | ? | / | / | 3.2µM* | -58% | 6.3µM*
O=C(NCc1cccnc1)/C(=C/c1ccc(-c2cccc(Cl)c2)o1)S(=O)(=O)c1ccccc1 | ? | 3% | -106* | ? | -19% | ?
CCOC(=O)c1ccccc1NC(=O)Cc1ccccc1OC | 8% | -1% | 1 | -15% | -10% | ?
CSc1ccc(CCNC(=O)CCc2c(C)nc3c(-c4ccccc4)c(C)nn3c2C)cc1 | ? | / | / | 21µM* | -35% | ?
CCN(C[C@H]1N[C@@](Cc2ccccc2)(C(=O)OC)[C@H]2C(=O)N(Cc3ccccc3)C(=O)[C@@H]12)C(=O)C1CCCCC1 | 4% | -1% | -18 | 13µM* | -15% | ?
O=C(O)c1ccc(Cl)c(NCc2cccnc2)c1 | 7% | 10% | 12 | 2% | -2% | -3%
Cc1ccc(NC(=O)COC(=O)CC2CC3CCC2C3)cc1S(=O)(=O)N1CCOCC1 (stereo not given) | 19% | -7% | 7 | -22% | 1% | 2%
CCC(C)[C@H](NC(=O)N1CCn2c1nc1ccccc12)C(=O)NCCc1ccccc1 (stereo not given in full) | ? | -11% | -59* | ? | 3% | 21µM*
C[C@H](NC(=O)COc1ccc(Cl)cc1)C(=O)N1CCC2(CC1)NCCc1[nH]cnc12 | 2% | 0% | -13 | 0% | -4% | 0%
N#Cc1ccc(CSc2ccc(S(=O)(=O)N3CCCC3)cn2)cc1 | ? | 0% | -24 | 26µM* | -57% | ?
Cc1cc(C)cc(-n2nnc(-c3nsc(NC(=O)c4ccccc4Cl)n3)c2C)c1 | -10% | / | / | ? | -34% | -30%
CCOC(=O)CSc1nnc([C@H](Cc2ccccc2)NC(=O)OC(C)(C)C)o1 | -1% | 2% | 6 | -3% | -4% | -2%
CC(=O)c1ccc(-c2cccs2)s1 | 10µM* | i | -3 | 10% | -37% | 11%
O=C(CCN1C(=O)S/C(=C\c2ccccc2)C1=O)N1CCOCC1 | -1% | -1% | -80* | -30% | -17% | ?
Cc1ccc(C(=O)Nc2ccc(-n3c(C)nc4ccccc4c3=O)cc2)cc1[N+](=O)[O-] | 5% | / | / | 7.3µM* | -23% | 9.2µM*
CCNC(=O)CSc1nc2cc(S(=O)(=O)Nc3ccc(OC)cc3)ccc2o1 | 0% | 0% | 20 | -8% | -1% | ?
Cc1ccc2nc(-c3ccc(C#N)cc3)c(Cc3cccc(Cl)c3)n2c1 | -12% | / | 0 | 18µM* | -20% | 18µM*
CC(=O)Nc1ccc(S(=O)(=O)NCC(=O)OCC(=O)NNC(=O)c2ccccc2)cc1 | 23% | 3% | -6 | 2% | -3% | 0%
N=c1c(C(=O)NCCN2CCOCC2)cc2c(=O)n3ccccc3nc2n1CCCN1CCOCC1 | -1% | 199% | -12 | 10% | -8% | -4%
SMILES | TGFb inhibitor | S-ASM inh | IL-1B inflam inh | DT40 TDP1 no CPT | HepG2 tox | TDP1 cell CPT
NC(Cc1ccccc1)c1csc(Nc2nncc3ccccc23)n1 (stereo not given) | 16µM* | / | -26 | 23µM* | -101% | 21µM*
Cn1nnc2c(NCc3ccccc3Cl)ncnc21 | -3% | / | / | -10% | -3% | -10%
CC(/C=N/NC(=O)c1ccc(Cn2cc([N+](=O)[O-])cn2)o1)=C\c1ccccc1 | -13% | -23% | -52* | -10% | -13% | -17%
COc1ccc(-n2nc(C(=O)Nc3cc(C)c(Cl)cc3OC)c3c4ccccc4n(C)c3c2=O)cc1 | 1% | / | / | 11% | 2% | -1%
CCCCCn1c(=O)[nH]c2cc(C(=O)N3CCN(CC)CC3)ccc2c1=O | -2% | 92% | 15 | -23% | 2% | -27%
CSCc1c(C(=O)OCC(=O)NC2CCCCC2)oc2ccccc12 | -22% | -9% | 10 | ? | -16% | ?
NCCN(Cc1ccc(Cl)c(Cl)c1)c1ccc(Br)cn1 | / | / | / | 4µM* | / | 4µM*
CCOC(=O)c1sc2nc(C)nc(NCc3ccc(F)cc3)c2c1C | ? | -4%[11.5 µM] | ? | 26µM* | -1% | 26µM*
CC(=O)c1nccs1 | 1% | 2% | 20 | 7% | 0% | 32%
Cc1ccc(OS(=O)(=O)c2ccc(N3C(=O)CCC3=O)cc2)cc1 | 20% | -1% | 10 | -7% | 26% | -2%
O=C(NC1CCN(C(=S)Nc2ccccc2Cl)CC1)C1CCCCC1 | 2% | 0% | 27 | -18% | 3% | 4%
Cc1cc2oc(=O)cc(CN3CCN(Cc4ccccc4)CC3)c2cc1O | -27% | 3% | 6 | 7.3µM* | -35% | 8.2µM*
COc1ccc(NC(=O)/C(C#N)=C/c2cc(C)n(-c3ccc(F)cc3)c2C)cc1 | 20% | / | / | -21% | -3% | -19%

Bioassay records: PubChem BioAssay, National Center for Advancing Translational Sciences (NCATS)
